Source: the supplement of paper PMC10849652
Targets with a hit are over-represented here; the source holds about 7,900 in all. About 0.6% of all pairs of compound and target were hits.

Tests used:
Experiment in all cases: log2 fold change, soluble protein after heating vs DMSO (PISA); higher = thermal stabilisation; K562 cells, 10 uM, 30 min; active = over 0.2 and 3.5 SD of the protein, either way, in both replicates (recomputed)
erlotinib = compound: C#Cc1cccc(Nc2ncnc3cc(OCCOC)c(OCCOC)cc23)c1 [erlotinib]
Summary of the method: (§1)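 Quantification of soluble protein used TMTpro 16plex LC-MS/MS, with channel sums equalised. Samples were the supernatant after 21,000xg for 90 min of pooled aliquots from K562 cells (2×10^6 cells/mL) treated with 10 μM compound for 30 min, heated for 3 min over 48°C-58°C, and extracted in PBS with 0.5% NP-40 at 4°C. Values, from duplicates, describe thermal stability against control samples on a log2 fold-change scale.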

[1] = compound: C1=CC(=CC=C1C2=NC3=C(N2)C=C(C=C3)C(=O)N)OC4=CC=C(C=C4)Cl
Summary of the method: as §1

[2] = compound: C1CCN(C1)C(=O)NC2=CC=CC(=C2)NC3=NC=C(C(=N3)NCCC4=CN=CN4)Br
Summary of the method: as §1

[3] = compound: C1CN(CCC1(CC2=CC=C(C=C2)Cl)N)C3=NC=NC4=C3C=CN4
Summary of the method: as §1

IRAK-1-4 Inhibitor I = compound: C1COCCN1CCN2C3=CC=CC=C3N=C2NC(=O)C4=CC(=CC=C4)[N+](=O)[O-] [IRAK-1-4 Inhibitor I]
Summary of the method: as §1

[4] = compound: CC(C)C1=C2N=C(C=C(N2N=C1)NCC3=CC=CC=C3)NCCCCCCN
Summary of the method: as §1

pinometostat = compound: CC(C)N(C[C@H]1O[C@@H](n2cnc3c(N)ncnc32)[C@H](O)[C@@H]1O)[C@H]1C[C@@H](CCc2nc3cc(C(C)(C)C)ccc3[nH]2)C1 [pinometostat]
Summary of the method: as §1

[5] = compound: CC1=C(C2=C(C=C1)C(=O)C3=CC=CC=C3N2CCCN)C
Summary of the method: as §1

[6] = compound: C/C(=N\NC(=O)C1=CC(=CC=C1)S(=O)(=O)N2CCOCC2)/C3=C(C=CC(=C3)Cl)O
Summary of the method: as §1

[7] = compound: C1=CC2=C(C=CC(=C2)/C=C\3/C(=O)NC(=NCC4=CC=CS4)S3)N=C1
Summary of the method: as §1

[8] = compound: C1=CC2=NC=CN=C2C=C1/C=C/3\C(=O)NC(=O)S3
Summary of the method: as §1

[9] = compound: C1=CC=C(C=C1)C2=NC(=C(N2)C3=CC=NC=C3)C4=CC(=C(C=C4)Cl)O
Summary of the method: as §1

[10] = compound: C1=CC=C2C(=C1)C3=NNC4=CC=CC(=C43)C2=O
Summary of the method: as §1

ibrutinib = compound: C=CC(=O)N1CCC[C@@H](n2nc(-c3ccc(Oc4ccccc4)cc3)c3c(N)ncnc32)C1 [ibrutinib]
Summary of the method: as §1

[11] = compound: CC(=O)c1cnc2ccc(-c3cc(Cl)c(O)c(Cl)c3)nc2c1N[C@H]1CC[C@H](CN(C)C)CC1
Summary of the method: as §1

ralimetinib = compound: CC(C)(C)Cn1c(N)nc2ccc(-c3[nH]c(C(C)(C)C)nc3-c3ccc(F)cc3)nc21 [ralimetinib]
Summary of the method: as §1

[12] = compound: CC(C)C[C@@H](C=O)NC(=O)[C@H](CC(C)C)NC(=O)[C@H](CC(C)C)NC(=O)OCc1ccccc1
Summary of the method: as §1

[13] = compound: C1=CC(=C(C=C1Cl)C2=NC3=NC=CN=C3C(=N2)NC4=CC=NC=C4)F
Summary of the method: as §1

[14] = compound: CC(C)(O)CC(=O)NCCn1ccc2ncnc(Nc3ccc(Oc4cccc(C(F)(F)F)c4)c(Cl)c3)c21
Summary of the method: as §1

[15] = compound: CC1=C(C(CC(=O)N1)C2=CC=C(C=C2)C(F)(F)F)C(=O)NC3=C(C=C4C(=C3)C=NN4)F
Summary of the method: as §1

Measured: log2 fold change

ING5 (UniProt Q8WYH8)
Chain of UniProt Q8WYH8 (Q8WYH8 whole entry, looked up): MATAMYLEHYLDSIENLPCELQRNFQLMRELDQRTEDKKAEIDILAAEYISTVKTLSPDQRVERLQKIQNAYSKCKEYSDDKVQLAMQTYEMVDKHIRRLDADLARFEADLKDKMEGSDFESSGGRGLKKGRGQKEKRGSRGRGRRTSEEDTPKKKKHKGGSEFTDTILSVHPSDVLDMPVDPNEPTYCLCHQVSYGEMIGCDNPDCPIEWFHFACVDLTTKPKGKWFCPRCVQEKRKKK
inactive: erlotinib 0.273 | [1] -0.119 | [2] 0.003 | [3] 0.286 | IRAK-1-4 Inhibitor I 0.101 | [4] -0.395 | pinometostat 0.097 | [5] 0.03

MGRN1 isoform 2 (UniProt O60291)
active: [7] -0.544
inactive: erlotinib 0.016 | [6] 0.079 | [1] 0 | [8] 0.004 | [9] -0.095 | [10] 0.073 | [2] 0.008 | [3] 0.227 | IRAK-1-4 Inhibitor I 0.062 | ibrutinib -0.003 | [11] 0.116 | ralimetinib -0.015 | [4] -0.225 | [12] 0.114 | pinometostat 0.041 | [5] -0.098

MAML1 (UniProt Q92585)
Chain of UniProt Q92585 (Q92585 whole entry, looked up): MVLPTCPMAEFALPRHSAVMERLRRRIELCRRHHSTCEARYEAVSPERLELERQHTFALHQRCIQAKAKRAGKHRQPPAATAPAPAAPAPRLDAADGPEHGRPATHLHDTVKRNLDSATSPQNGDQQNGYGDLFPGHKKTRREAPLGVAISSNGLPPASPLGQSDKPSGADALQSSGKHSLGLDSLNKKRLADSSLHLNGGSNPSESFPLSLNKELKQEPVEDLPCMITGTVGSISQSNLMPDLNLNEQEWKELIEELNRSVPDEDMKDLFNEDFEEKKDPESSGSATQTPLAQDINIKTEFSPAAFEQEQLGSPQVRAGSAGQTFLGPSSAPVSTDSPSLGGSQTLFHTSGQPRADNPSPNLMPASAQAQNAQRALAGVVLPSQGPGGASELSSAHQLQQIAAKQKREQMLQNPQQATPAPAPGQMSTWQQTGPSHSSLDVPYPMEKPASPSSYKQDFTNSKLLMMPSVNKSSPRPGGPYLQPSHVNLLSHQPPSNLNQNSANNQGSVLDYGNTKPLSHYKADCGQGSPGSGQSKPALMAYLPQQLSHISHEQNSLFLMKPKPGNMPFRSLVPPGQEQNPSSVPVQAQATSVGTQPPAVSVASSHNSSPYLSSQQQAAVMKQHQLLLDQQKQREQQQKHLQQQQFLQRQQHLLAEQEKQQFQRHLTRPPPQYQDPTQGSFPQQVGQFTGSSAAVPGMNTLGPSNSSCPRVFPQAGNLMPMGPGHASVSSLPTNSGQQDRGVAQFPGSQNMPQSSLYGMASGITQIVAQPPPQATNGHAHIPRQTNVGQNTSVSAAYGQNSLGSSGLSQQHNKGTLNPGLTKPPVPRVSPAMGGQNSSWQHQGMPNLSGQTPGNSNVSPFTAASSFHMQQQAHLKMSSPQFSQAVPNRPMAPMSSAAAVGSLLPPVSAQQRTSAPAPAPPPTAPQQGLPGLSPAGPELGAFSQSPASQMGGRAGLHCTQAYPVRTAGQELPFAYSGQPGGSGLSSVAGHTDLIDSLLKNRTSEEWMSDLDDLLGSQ
inactive: erlotinib 0.369 | [13] 0.004 | [1] 0.082 | [9] -0.004 | IRAK-1-4 Inhibitor I 0.117 | ralimetinib 0.013 | [14] 0.02 | [4] 0.016 | [12] -0.043 | pinometostat -0.133

MCM10 (UniProt Q7L590)
inactive: erlotinib -0.066 | [13] 0.205 | [1] 0.039 | [8] -0.054 | [2] -0.153 | [3] 0.125 | IRAK-1-4 Inhibitor I 0.096 | ibrutinib 0.018 | [14] -0.115 | [4] 0.015 | pinometostat -0.108 | [15] 0.07 | [5] -0.037

KIF21A (UniProt H0YI78)
inactive: erlotinib 0.077 | [1] -0.137 | [9] 0.1 | ralimetinib 0.366 | [4] -0.158 | [12] 0.012

IGFBP6 (UniProt P24592)
Chain of UniProt P24592 (P24592 whole entry, looked up): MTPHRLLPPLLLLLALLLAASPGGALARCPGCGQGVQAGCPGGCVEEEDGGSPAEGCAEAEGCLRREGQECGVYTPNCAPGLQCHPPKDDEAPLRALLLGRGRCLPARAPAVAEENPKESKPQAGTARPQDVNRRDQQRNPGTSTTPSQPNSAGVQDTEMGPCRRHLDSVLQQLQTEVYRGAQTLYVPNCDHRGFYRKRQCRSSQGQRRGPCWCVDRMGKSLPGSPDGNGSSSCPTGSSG
inactive: [6] -0.215 | [7] 0.057 | [9] 0.131 | [10] -0.19 | [11] -0.02 | ralimetinib -0.049 | [12] 0.097

JAK3 (UniProt P52333)
Chain of UniProt P52333 (P52333 whole entry, looked up): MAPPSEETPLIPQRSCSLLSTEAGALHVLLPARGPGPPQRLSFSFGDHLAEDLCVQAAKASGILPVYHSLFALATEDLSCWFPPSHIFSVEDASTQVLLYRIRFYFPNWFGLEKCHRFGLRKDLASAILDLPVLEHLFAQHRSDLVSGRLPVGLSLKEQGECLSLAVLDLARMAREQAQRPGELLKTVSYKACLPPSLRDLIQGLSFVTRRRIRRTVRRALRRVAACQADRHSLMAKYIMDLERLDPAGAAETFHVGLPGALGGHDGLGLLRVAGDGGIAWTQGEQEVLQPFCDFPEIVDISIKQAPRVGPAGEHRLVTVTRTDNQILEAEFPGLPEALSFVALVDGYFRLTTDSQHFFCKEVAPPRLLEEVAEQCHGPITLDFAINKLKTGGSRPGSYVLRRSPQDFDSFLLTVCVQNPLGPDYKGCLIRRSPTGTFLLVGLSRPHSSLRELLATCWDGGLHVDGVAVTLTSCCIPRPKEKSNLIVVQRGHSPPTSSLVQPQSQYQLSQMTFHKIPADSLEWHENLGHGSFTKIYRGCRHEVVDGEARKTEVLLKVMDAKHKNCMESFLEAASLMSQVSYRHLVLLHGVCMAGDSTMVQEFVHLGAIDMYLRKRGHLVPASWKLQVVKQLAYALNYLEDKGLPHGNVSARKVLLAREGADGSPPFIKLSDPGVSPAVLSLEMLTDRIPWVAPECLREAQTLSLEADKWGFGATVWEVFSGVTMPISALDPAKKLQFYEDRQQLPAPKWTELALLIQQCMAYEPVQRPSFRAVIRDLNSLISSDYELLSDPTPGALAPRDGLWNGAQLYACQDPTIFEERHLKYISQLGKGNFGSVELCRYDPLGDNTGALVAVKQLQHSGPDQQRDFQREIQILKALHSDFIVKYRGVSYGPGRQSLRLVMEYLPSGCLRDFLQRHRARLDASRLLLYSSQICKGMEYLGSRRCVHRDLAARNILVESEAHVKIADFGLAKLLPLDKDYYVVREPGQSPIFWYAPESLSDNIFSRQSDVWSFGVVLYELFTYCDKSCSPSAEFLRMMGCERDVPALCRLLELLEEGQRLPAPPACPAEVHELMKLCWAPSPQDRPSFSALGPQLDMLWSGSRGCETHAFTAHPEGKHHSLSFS
inactive: erlotinib -0.178 | [13] 0.062 | [1] -0.013 | [8] 0.021 | [9] -0.207 | [2] 0.059 | [3] -0.024 | IRAK-1-4 Inhibitor I -0.01 | ibrutinib -0.052 | ralimetinib -0.184 | [14] -0.045 | [4] 0.072 | [12] -0.043 | pinometostat -0.082 | [15] 0.009 | [5] -0.089

LSR isoform 3 (UniProt Q86X29)
inactive: [2] -0.169 | [3] 0.25 | [5] -0.106

LDLRAP1 (UniProt Q5SW96)
inactive: erlotinib -0.017 | [1] 0.252 | [8] 0.199 | [9] -0.118 | IRAK-1-4 Inhibitor I 0.013 | ibrutinib -0.177 | ralimetinib -0.032 | [12] 0.028 | pinometostat 0.318
active: [4] -0.541

MAP4K4 isoform 6 (UniProt O95819)
inactive: [2] -0.168 | [3] -0.025 | [15] -0.033 | [5] 0.143

KIZ (UniProt Q2M2Z5)
Chain of UniProt Q2M2Z5 (Q2M2Z5 whole entry, looked up): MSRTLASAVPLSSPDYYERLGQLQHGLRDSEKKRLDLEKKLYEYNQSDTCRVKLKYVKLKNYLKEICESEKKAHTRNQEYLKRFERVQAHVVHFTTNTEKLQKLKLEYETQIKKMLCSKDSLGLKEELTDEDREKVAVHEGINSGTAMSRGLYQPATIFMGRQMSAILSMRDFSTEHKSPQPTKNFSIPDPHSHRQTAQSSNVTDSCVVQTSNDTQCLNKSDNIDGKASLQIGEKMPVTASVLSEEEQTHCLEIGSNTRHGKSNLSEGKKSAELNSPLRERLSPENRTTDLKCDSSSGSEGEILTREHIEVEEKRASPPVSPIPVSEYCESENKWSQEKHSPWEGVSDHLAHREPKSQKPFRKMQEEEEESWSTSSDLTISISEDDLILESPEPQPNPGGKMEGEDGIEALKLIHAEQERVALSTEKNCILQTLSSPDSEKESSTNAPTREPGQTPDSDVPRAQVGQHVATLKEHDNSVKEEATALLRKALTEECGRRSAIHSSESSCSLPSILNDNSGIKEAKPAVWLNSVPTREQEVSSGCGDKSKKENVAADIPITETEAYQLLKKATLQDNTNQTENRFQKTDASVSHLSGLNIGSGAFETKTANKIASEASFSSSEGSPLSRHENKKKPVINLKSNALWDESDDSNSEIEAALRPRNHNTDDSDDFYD
inactive: [6] 0.018 | [7] 0.077 | [9] 0.103 | [10] -0.01 | IRAK-1-4 Inhibitor I -0.075 | [11] 0.039 | ralimetinib 0.06 | [12] -0.107 | pinometostat 0.099

IPP (UniProt Q9Y573)
Chain of UniProt Q9Y573 (Q9Y573 whole entry, looked up): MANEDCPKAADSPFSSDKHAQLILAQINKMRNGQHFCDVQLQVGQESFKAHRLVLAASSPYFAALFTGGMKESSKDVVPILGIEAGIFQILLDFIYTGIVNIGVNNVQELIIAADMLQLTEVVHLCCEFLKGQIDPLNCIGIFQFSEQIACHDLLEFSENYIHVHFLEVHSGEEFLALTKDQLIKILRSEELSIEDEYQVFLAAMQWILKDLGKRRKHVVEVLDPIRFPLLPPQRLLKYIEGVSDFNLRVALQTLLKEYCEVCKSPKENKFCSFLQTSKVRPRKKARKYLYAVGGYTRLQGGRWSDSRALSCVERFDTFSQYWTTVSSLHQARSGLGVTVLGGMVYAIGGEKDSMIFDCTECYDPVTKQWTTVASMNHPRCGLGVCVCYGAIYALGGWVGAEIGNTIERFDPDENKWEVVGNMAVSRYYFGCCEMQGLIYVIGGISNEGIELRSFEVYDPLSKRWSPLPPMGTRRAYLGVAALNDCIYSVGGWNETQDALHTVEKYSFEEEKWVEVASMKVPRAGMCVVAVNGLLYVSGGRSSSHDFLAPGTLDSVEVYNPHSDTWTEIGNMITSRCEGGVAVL
inactive: [6] 0.091 | [7] 0.083 | [8] -0.17 | [10] 0.139 | ibrutinib 0.041 | [11] -0.084

MAPK14 (UniProt Q16539)
Chain of UniProt Q16539 (Q16539 whole entry, looked up): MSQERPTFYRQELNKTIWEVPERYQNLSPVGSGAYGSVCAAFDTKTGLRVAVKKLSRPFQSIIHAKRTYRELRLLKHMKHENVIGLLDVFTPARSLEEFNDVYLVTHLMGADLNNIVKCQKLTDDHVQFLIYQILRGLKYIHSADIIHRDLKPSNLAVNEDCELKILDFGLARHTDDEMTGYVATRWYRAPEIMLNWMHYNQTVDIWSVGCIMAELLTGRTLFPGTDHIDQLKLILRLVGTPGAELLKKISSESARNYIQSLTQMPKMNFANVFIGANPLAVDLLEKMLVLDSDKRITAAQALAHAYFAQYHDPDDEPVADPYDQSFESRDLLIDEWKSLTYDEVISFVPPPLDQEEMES
active: [9] 1.04 | [11] 0.793 | ralimetinib 1.52
inactive: erlotinib 0.238 | [6] 0.106 | [1] -0.116 | [7] -0.054 | [8] 0.001 | [10] 0.174 | [2] 0.051 | [3] -0.072 | IRAK-1-4 Inhibitor I -0.048 | ibrutinib 0.016 | [4] -0.178 | [12] -0.135 | pinometostat -0.09 | [15] -0.234 | [5] 0.062

ILF3 (UniProt Q12906)
inactive: [13] -0.083 | [8] 0.128 | IRAK-1-4 Inhibitor I -0.058 | ibrutinib 0.036 | [14] 0.191 | pinometostat 0.029 | [15] -0.126

IKZF1 isoform 2 (UniProt Q13422)
active: [2] -0.38 | [5] 0.418
inactive: erlotinib 0.017 | [1] -0.006 | [8] 0.046 | [9] 0.047 | [3] -0.016 | ibrutinib 0.252 | ralimetinib 0.152 | [4] 0.031 | [12] 0.159 | [15] -0.041

MARCHF3 (UniProt Q86UD3)
Chain of UniProt Q86UD3 (Q86UD3 whole entry, looked up): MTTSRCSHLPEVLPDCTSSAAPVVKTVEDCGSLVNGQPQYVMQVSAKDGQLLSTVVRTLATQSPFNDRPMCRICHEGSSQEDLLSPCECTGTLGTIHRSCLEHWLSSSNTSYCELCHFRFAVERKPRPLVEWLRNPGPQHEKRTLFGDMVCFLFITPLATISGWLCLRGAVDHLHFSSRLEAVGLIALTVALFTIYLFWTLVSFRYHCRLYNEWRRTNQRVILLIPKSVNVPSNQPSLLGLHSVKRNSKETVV
inactive: [13] -0.188 | [8] -0.073 | ibrutinib 0.073 | [14] -0.133 | [15] -0.058

MBLAC1 (UniProt A4D2B0)
inactive: erlotinib 0.074 | [6] -0.042 | [1] 0.026 | [7] 0.036 | [8] 0.019 | [9] 0.002 | [10] -0.024 | IRAK-1-4 Inhibitor I 0.371 | ibrutinib -0.03 | [11] 0.001 | ralimetinib -0.074 | [4] 0.126 | [12] -0.011 | pinometostat -0.163

MFAP3 (UniProt P55082)
Chain of UniProt P55082 (P55082 whole entry, looked up): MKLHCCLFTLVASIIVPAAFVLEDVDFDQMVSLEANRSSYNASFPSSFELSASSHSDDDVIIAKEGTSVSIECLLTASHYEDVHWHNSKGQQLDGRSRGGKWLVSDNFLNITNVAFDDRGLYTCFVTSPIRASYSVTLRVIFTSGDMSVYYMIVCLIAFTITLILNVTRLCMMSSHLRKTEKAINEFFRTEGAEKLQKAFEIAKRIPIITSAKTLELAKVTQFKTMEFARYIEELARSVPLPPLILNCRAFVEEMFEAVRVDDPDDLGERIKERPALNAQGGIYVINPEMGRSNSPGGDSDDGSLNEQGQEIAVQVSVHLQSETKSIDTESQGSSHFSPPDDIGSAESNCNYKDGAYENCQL
inactive: [6] 0.202 | [13] -0.021 | [7] 0.029 | [8] -0.106 | [10] -0.142 | [2] -0.088 | [3] 0.064 | ibrutinib -0.027 | [11] -0.067 | [14] -0.165 | [5] -0.111
